This passage reports growth results from PubChem BioAssay (NCI).

About 83,000 compounds went through this panel and 20% of them were active in at least one assay; those are over-represented in the sample as a whole.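 The test compound was applied at a single concentration to cells in 96-well plates for 48 hours, and percent growth was recorded.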 A number with no mark means an inactive call. Activity calls are given as the source filed them. Rule for the calls: active = growth percent below 10; inactive = the rest.

This test concerns HL-60(TB) leukemia. The experiment in a line: NCI-60 one-dose screen, 48 h (100 = growth as untreated, 0 = no growth, -100 = all killed). The note with it: 10 µM unless noted.
Turning to `O=C(NCCCN1CCOCC1)c1cccc(N2C(=O)/C(=C/c3ccc(F)cc3)SC2=S)c1`, the growth was 99.6%.

Take `O=C(Nc1nc2ccc(F)cc2s1)c1cccnc1Nc1ccc(Cl)cc1`: the growth was 33.3%.

On to `CN(C)c1ccc(-c2cc(-c3ccc(Nc4nc(Nc5ccc(Cl)cc5)nc(Nc5ccc(Cl)cc5)n4)cc3)no2)cc1`, for which the growth is 3.2% (active).

`CC(C)(C)[Si](C)(C)OC1[C@@H](O[Si](C)(C)C(C)(C)C)[C@@H](CNC(=O)NC(=O)C(F)(F)F)O[C@H]1n1cnc2c(NC(=O)Nc3ccccc3)ncnc21` (some centres undefined): the growth was -52.6% (active).

On to `OCc1cccnc1`, for which the growth is 117%.

Turning to `CCOC(=O)C(=Cc1cccc(Cl)c1)C(=O)OCC`, the growth was -2% (active).

As to `COc1cc2c(cc1OC)N(CCO)C1=C(C(=O)OC1)C2c1ccc(Cl)c(Cl)c1` (centres undefined), the growth was 93.4%.

For the compound `NC(=O)c1n[nH]n2c1nc(=O)c1c3c(sc12)CCCC3`, the growth was 99.9%.

On to `CCCN(CCC)C(=O)c1ccc(C)cc1`, for which the growth was 100%.
